This passage reports Potency and outcome results from PubChem BioAssay (NCATS).

Assay [1] is described as follows: SW1088 Cancer Cell Toxicity qHTS against the NCATS CANVASS Library (AID 1347350). Further: nearly all actives have a fitted effect of over 75% in size. Further: potency means the concentration at half of the fitted maximal effect. A digest of the protocol:
(§1)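 Step one: seed 1000 cells per well. Step two: incubate 4 h. Step three: add test compounds in 11 concentrations. Step four: culture 72 h, then add CellTiter-Glo and record luminescence after 15min.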

A short description of assay [2]: A2780 Cisplatin Sensitive Ovarian Cancer Cell Toxicity qHTS against the NCATS CANVASS Library (AID 1347353). Further: nearly all actives have a fitted effect of over 60% in size. Further: potency means the concentration at half of the fitted maximal effect. In a few lines: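 A2780 cells, 750/well, settled 4 h at 37 °C, then treated with an 11-point compound series for 72 h. Viability was read as ATPLite luminescence after 10 min at room temperature, with bortezomib as control.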
Assay [3] is described as follows: HEK-293 Cancer Cell Toxicity qHTS against the NCATS CANVASS Library (AID 1347355). Further: nearly all actives have a fitted effect of over 65% in size. Further: potency means the concentration at half of the fitted maximal effect. A digest of the protocol:
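Cells at 1000/well were given compound 4 h after plating in an 11-point series. Viability was read by CellTiter-Glo luminescence after 72 h at 37 degrees C.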
A general note: qHTS replaces the single test concentration by a dilution series.

A short description of assay [4]: KB-8-5-11 Cancer Cell Toxicity qHTS against the NCATS CANVASS Library (AID 1347364). Further: nearly all actives have a fitted effect of over 75% in size. A digest of the protocol: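 KB-8-5-11 cells, 500/well in DMEM + 10% FBS, given compounds in an 11-point series. Incubated 72 h at 37 °C. Viability by CellTiter-Glo luminescence. Confirmation also run with 1 uM tariquidar.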
Assay [5] in a line: SDT Cancer Cell Toxicity qHTS against the NCATS CANVASS Library (AID 1347365). Further: nearly all actives have a fitted effect of over 60% in size. Further: potency means the concentration at half of the fitted maximal effect. A digest of the protocol: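 SDT dog glioma cells (500/well) exposed to an 11-point compound series for 72 hr at 37C, 5% CO2. Cytotoxicity read as ATP content by CellTiterGlo luminescence; bortezomib titration as control.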
Assay [6] in a line: qHTS for ATAD5 Agonist screened against the NCATS CANVASS Library (AID 1347367).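 Further: luciferase reporter driven by ATAD5 which rises upon DNA damage.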 A digest of the protocol:
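HEK293T cells stably carrying an ATAD5-controlled luciferase reporter (2000 cells/well) attached for 5 hr, then received compounds in an 11-point series for 16hr at 37C. Luminescence was read after a 30 min room-temperature reagent step.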

Assay [7] in a line: G06 Cancer Cell Toxicity qHTS against the NCATS CANVASS Library (AID 1347368). Further: nearly all actives have a fitted effect of over 60% in size. Further: potency means the concentration at half of the fitted maximal effect. A digest of the protocol: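 G06 dog glioma cells, 500 per well, exposed 72 hr at 37C, 5% CO2 to compounds in an 11-point series. Cytotoxicity read as ATP content by CellTiterGlo luminescence.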
Assay [8] is described as follows: MCF7 Cancer Cell Toxicity qHTS against the NCATS CANVASS Library (AID 1347369). In a few lines:
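MCF7, 500 cells/well; cpds 11-pt qHTS; 72 hr, 37C/5% CO2; CellTiterGlo ATP luminescence.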

Assay [9] in a line: qHTS for ATAD5 Antagonist screened against the NCATS CANVASS Library (AID 1347370). Further: nearly all actives have a fitted effect of over 65% in size. Further: potency means the concentration at half of the fitted maximal effect. In a few lines: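 HEK293T cells with stably integrated ATAD5-luciferase reporter, 2000/well, 5 h attachment; compounds plus 10 µM 5-fluorouridine, 16 h at 37 °C. Luciferase luminescence read, with CellTiter-Fluor viability read first.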
Assay [10] is described as follows: qHTS for Hypoxia signaling pathway (HIF-1) antagonists against the NCATS CANVASS Library (AID 1347374). Further: nearly all actives have a fitted effect of over 60% in size. Further: potency means the concentration at half of the fitted maximal effect. In a few lines:
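HRE-bla ME-180 cells in medium with 0.5% dialyzed FBS received compounds (11-point series) plus CoCl2 (60 uM addition stock) for 17 hrs at 37C. Beta-lactamase activity read with CCF4 (405 nm ex, 460/530 nm em); CellTiter-Glo viability measured in same wells.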

Assay [11] in a line: qHTS for H2AX Agonists against the NCATS CANVASS Library (AID 1347378). A digest of the protocol:
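CHO-K1 cells were plated overnight at 37C, then exposed to compounds (concentration series, 0.76% DMSO final) for 3 hr at 37C. Lysates received Eu-cryptate anti-pH2AX (S139) and d2 anti-H2AX antibodies; after 24 hr at room temperature, TR-FRET 665/620 nm ratio was read.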

The nature of assay [12]: Inflammasome Signaling qHTS Counterscreen: IL-1-beta AlphaLISA counterscreen against the NCATS CANVASS Library (AID 1347381).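 Further: cell-free check with purified IL-1β in medium and no THP-1 cells; series mostly up to about 57 µM.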 In a few lines:
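Cell-free interference check: compounds added to medium spiked with 4 pg purified IL-1β. Anti-IL-1β acceptor beads (6 ug/mL) with 0.6 nM biotinylated antibody added for 1 h at RT, then streptavidin donor beads (24 ug/mL) for 30 min in the dark. AlphaLISA read at 680/615 nm.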

The nature of assay [13]: Secretion counterscreen for inhibitors of the SERCaMP assay screened against the NCATS CANVASS Library (AID 1347390).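 Further: light from luciferase secreted into medium read as a measure of general secretion.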 Further: potency means the concentration at half of the fitted maximal effect. In a few lines: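 SH-SY5Y cells expressing constitutively secreted GLuc, 1000 cells/well, attached 4 h at 37C, then exposed to compounds (0.001 - 77 uM, 11-pnt series) for 20 h. Coelenterazine added; luminescence read to flag secretory-pathway interferers.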
(In general: A counterscreen serves to expose hits that act by an unwanted route or on another target.)

A short description of assay [14]: qHTS for activators of Nrf2/ARE signaling pathway screened against the NCATS CANVASS Library (AID 1347391). Further: nearly all actives have a fitted effect of over 60% in size. Further: potency means the concentration at half of the fitted maximal effect. A digest of the protocol: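 ARE-bla HepG2 beta-lactamase reporter cells exposed to compounds for 16 h at 37C; CCF4 substrate 2 h, fluorescence at ex 405 nm, em 460/530 nm. Viability by CellTiter-Glo luminescence.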
A short description of assay [15]: qHTS for inhibitors of ER calcium dysfunction: SERCaMP assay screened against the NCATS CANVASS Library (AID 1347393). Further: nearly all actives have a fitted effect of over 40% in size. Further: potency means the concentration at half of the fitted maximal effect. In a few lines: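 qHTS in SH-SY5Y reporter cells: 16 h compound pretreatment, 4 h thapsigargin, then secreted Gaussia luciferase measured by luminescence.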
Assay [16] is described as follows: qHTS for inhibitors of Wild type Zika virus screened against the NCATS CANVASS Library (AID 1347396).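 Further: ATP luminescence of surviving cells so rescue from viral cell killing; series mostly up to about 46 µM.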 In a few lines: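 Luminescent CellTiter Glo read-out of virus-induced cytotoxicity, 72 h post-infection, in Vero 766 cells. Compounds were tested at 11 concentrations; uninfected, vehicle-treated wells defined 100% inhibition.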
Assay [17] is described as follows: OV-KATE Cancer Cell Toxicity qHTS against the NCATS CANVASS Library (AID 1347345). A digest of the protocol:
as §1

The target in assay [18] is Luciferin 4-monooxygenase (Photinus pyralis) (UniProt P08659). As to the kind of experiment: Firefly luciferase counterscreen qHTS: Assay Interference Panel against the NCATS CANVASS Library (AID 1347363). Further: series mostly up to about 57 µM. In a few lines:
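Purified P. pyralis luciferase was added to compounds (11-point series) preincubated 15 min at room temperature with substrate containing 0.013 mM D-luciferin and 0.013 mM ATP; luminescence was read after 5 min.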

Assay [19] in a line: J3T Cancer Cell Toxicity qHTS against the NCATS CANVASS Library (AID 1347371). Further: potency means the concentration at half of the fitted maximal effect. In a few lines: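 J3T dog glioma cells, 500 per well, treated 72 h at 37C with compounds (11-point qHTS); viability from ATP content by CellTiterGlo luminescence; bortezomib titration as control.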
Assay [20] is described as follows: HPAF-II 12hr Apoptosis Induction qHTS against the NCATS CANVASS Library (AID 1347358). In a few lines:
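HPAF-II cells, 500/well in DMEM + 10% FBS, exposed 12 hours at 37 degrees C to compound (11-point). Caspase-Glo 3/7 added for 15 min at room temperature; luminescence reflects caspase-3/7 activity.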

Where “and” joins values, the source holds several entries; their conditions need not be identical. Identical values can stand only once. Results filed as inconclusive are left out. Calls of active or inactive are those of the source. The call rests on the fitted dose curve; in most records, active means well fitted curve in the direction sought with a large enough effect; inconclusive means small, poorly fitted or top-dose-only effect, or another doubt; inactive means no such curve, though single readings can be large; an effect the other way counts as inactive or inconclusive.

Sequence of Luciferin 4-monooxygenase (Photinus pyralis) (P08659 whole entry, looked up): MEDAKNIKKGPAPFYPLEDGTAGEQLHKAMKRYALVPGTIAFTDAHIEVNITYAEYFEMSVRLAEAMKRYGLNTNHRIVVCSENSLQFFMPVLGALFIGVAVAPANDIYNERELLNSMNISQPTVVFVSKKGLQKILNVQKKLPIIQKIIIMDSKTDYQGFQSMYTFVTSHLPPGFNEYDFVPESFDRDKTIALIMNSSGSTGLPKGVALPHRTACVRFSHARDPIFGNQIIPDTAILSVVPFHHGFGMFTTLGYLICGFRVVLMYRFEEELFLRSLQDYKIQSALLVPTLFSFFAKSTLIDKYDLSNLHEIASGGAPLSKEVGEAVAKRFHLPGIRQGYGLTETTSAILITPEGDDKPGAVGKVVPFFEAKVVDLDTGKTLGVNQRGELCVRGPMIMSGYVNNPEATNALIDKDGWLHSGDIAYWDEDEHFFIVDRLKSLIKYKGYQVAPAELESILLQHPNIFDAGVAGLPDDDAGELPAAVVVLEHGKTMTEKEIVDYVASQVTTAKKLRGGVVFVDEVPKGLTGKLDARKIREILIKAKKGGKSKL

On to `C/C(=C\[C@H](C)C(=O)C[C@H](O)CC1CC(=O)NC(=O)C1)[C@@H]1OC(=O)CCCC/C=C/[C@@H](O)C[C@@H]1C`, for which the Potency entry in assay [1], in assay [4], in assay [6], in assay [8], in assay [11] and in [15] was “inactive” in each case. Besides, the Potency in assay [2] is 2.35 µM (active); in assay [3], 9.35 µM (active); in [5], 2.35 µM (active); in assay [7], 2.96 µM (active); in assay [9], 7.41 µM (active); in assay [10], 4.2 µM (active). For the same compound, the Potency in assay [13] is 9.65 µM (active); in assay [14] it was 7.41 µM (active). In addition, the compound was classed as inactive in assay [12] and in [16].

On to `C/C1=C/[C@@H](C)[C@H](O)C/C=C/CC/C=C/C(=O)O[C@@H]1[C@H](C)C(=O)CCCC1CC(=O)NC(=O)C1`, for which the Potency entry in assay [17], in assay [1], in [18], in assay [4], in [6] and in assay [8] was “inactive” throughout. In addition, the Potency result in assay [11] and in [15] was “inactive” in each case. The Potency in assay [2] is 10.5 µM (active); in assay [3] it was 20.9 µM (active); in [5], 5.26 µM (active); in assay [7], 4.69 µM (active); in [9], 20.9 µM (active); in assay [10], 18.8 µM (active). In addition, the call in assay [12] and in assay [16] was inactive.

In the case of `C[C@H](CCC(O)C(C)(O)CO)[C@@]1(O)CC[C@@]2(C)C3=C(CC[C@@]21C)[C@@]1(C)CCC(OC(=O)CCC(=O)O)C(C)(C)[C@@H]1CC3` (stereo partly specified), the Potency entry in [17], in [2], in assay [3], in [4], in assay [5] and in assay [6] was “inactive” each time. In addition, the Potency entry in assay [7], in [8], in assay [9], in assay [19], in assay [13] and in assay [15] was “inactive” each time. The Potency in assay [10] is 14.9 µM (active). Also, the compound was called inactive in [12].

For `CC(C)=CCC[C@]1(C)[C@H]2CC(=O)[C@@]3(CO3)[C@@H]1C2`, the Potency entry in [17], in assay [1], in assay [2], in assay [3], in assay [4] and in [5] was “inactive” in each case. For the same compound, the Potency result in [7], in assay [8], in assay [9], in assay [19], in assay [10] and in assay [11] was “inactive” throughout. Moreover, the Potency result in assay [13], in assay [14] and in assay [15] was “inactive” in each case. In addition, the outcome in assay [16] was inactive.

For `C/C=C/c1cc2c(c(=O)o1)C(=O)[C@@H](O)[C@H](C)O2`, the Potency is 2.35 µM (active) in [2]; 9.35 µM (active) in [3]; 10.5 µM (active) in assay [5]; 5.26 µM (active) in assay [7]; 26.4 µM (active) in assay [19]; 14.9 µM (active) in assay [10]. Moreover, the values for the Potency in assay [13] and in [14] were 34.3 µM (active) and 4.67 µM (active), respectively. Besides, the Potency result in [20], in assay [18], in [6] and in [8] was “inactive” throughout. The compound was called inactive in assay [12] and in assay [16].

For `CC(C)[C@@H]1CC(=O)c2coc3c2[C@H]1C[C@@H](C)C3=O`, the Potency entry in [17], in assay [20], in [6], in assay [7], in assay [8] and in assay [9] was “inactive” throughout. Besides, the Potency result in [19], in assay [11], in assay [13] and in assay [15] was “inactive” in each case. Moreover, the call in assay [12] and in assay [16] was inactive.

`CC[C@@H](c1cc(OC)c(OC)cc1OC)[C@H](C)[C@@H](/C(C)=C/c1cc(OC)c(OC)cc1OC)c1cc(OC)c(OC)cc1OC`: the Potency entry in [17], in assay [20], in assay [18], in assay [4], in assay [5] and in [6] was “inactive” throughout. The Potency result in assay [7], in [8], in [19], in assay [11] and in assay [13] was “inactive” in each case. Besides, the Potency in assay [1] was 11.9 µM (active); in [2], 14.8 µM (active) and 20.9 µM (active); in assay [3], 16.6 µM (active); in assay [9] it was 13.2 µM (active); in assay [15], 2.43 µM (active) and 19.3 µM (active). Moreover, the compound was called inactive in assay [12] and in assay [16].
